Data reported in the supplement of paper PMC10037445.
Whole data set: some 2,900 compounds, median “NF-kB SEAP reporter activity, fold change vs agonist alone” near 0.99, cut for the highest 2% near 2.6. Shown is part of a subset that was picked to be rich in the highest values.

Experiments:
RAW-Dual [1] = experiment: NF-kB SEAP reporter activity, fold change vs agonist alone; cytotoxicity flag (confluency mask): not cytotoxic; higher = enhanced NF-kB activity
Procedure, shortened: (§1)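 Library stock was pin-tooled at 50 nL into 384-well plates of RAW-Dual macrophages (50,000 cells/well, DMEM), followed 1 h later by a PRR agonist, and the cells were kept at 37 °C, 5% CO2. Supernatant collected after 20 hours was read for IRF by QuantiLuc luminescence and for NF-κB by QuantiBlue absorbance at 620 nm. Reporter activity is fold change over agonist-alone wells, and a well counted as cytotoxic when its IncuCyte confluency was below 70% of agonist controls in both mask sets.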

RAW-Dual [2] = experiment: NF-kB SEAP reporter activity, fold change vs agonist alone; higher = enhanced NF-kB activity
Procedure, shortened: as §1

RAW-Dual [3] = experiment: NF-kB SEAP reporter activity, fold change vs agonist alone; cytotoxicity flag (confluency mask): cytotoxic (confluency <70% of control); higher = enhanced NF-kB activity
Procedure, shortened: as §1

[4] = agonist: ODN 1826 (TLR9) 0.5 ug/mL
[5] = agonist: Pam2CSK4 (TLR2/6) 0.1 ug/mL
[6] = agonist: Pam3CSK4 (TLR2/1) 0.1 ug/mL
[7] = library stock concentration (final ~1000-fold dilution): 10 mM, cytotoxicity flag (confluency mask): not cytotoxic, agonist: MPLA (TLR4) […]
[8] = library stock concentration (final ~1000-fold dilution): 10 mM, cytotoxicity flag (confluency mask): not cytotoxic, agonist: Imiquimod (TLR7) […]
[9] = library stock concentration (final ~1000-fold dilution): 10 mM, cytotoxicity flag (confluency mask): cytotoxic (confluency <70% of control), agonist: MPLA (TLR4) […]

CC12CCC(=O)C=C1C=CC1C2CCC2(C)C1CCC21CCC(=O)O1 (centres undefined) (library stock concentration (final ~1000-fold dilution): 10 mM)
NF-kB SEAP reporter activity (RAW-Dual [1]; agonist: LPS (TLR4) 0.1 ug/mL): 0.949
NF-kB SEAP reporter activity (RAW-Dual [1]; [4]): 1.05
NF-kB SEAP reporter activity (RAW-Dual [1]; [5]): 0.849
NF-kB SEAP reporter activity (RAW-Dual [1]; [6]): 0.874

CC12CCC(=O)C=C1C=CC1C2CCC2(C)C1CCC21CCC(=O)O1 (centres undefined)
NF-kB SEAP reporter activity (RAW-Dual [2]; [7]): 1.05

Cl.O=C1Cc2cc(CCN3CCN(c4nsc5ccccc45)CC3)c(Cl)cc2N1 (library stock concentration (final ~1000-fold dilution): 10 mM)
NF-kB SEAP reporter activity (RAW-Dual [1]; agonist: LPS (TLR4) 0.1 ug/mL): 0.912
NF-kB SEAP reporter activity (RAW-Dual [1]; [4]): 0.338
NF-kB SEAP reporter activity (RAW-Dual [1]; [5]): 0.746
NF-kB SEAP reporter activity (RAW-Dual [1]; [6]): 0.865

Cl.O=C1Cc2cc(CCN3CCN(c4nsc5ccccc45)CC3)c(Cl)cc2N1
NF-kB SEAP reporter activity (RAW-Dual [2]; [8]): 0.412
NF-kB SEAP reporter activity (RAW-Dual [2]; [7]): 0.73

O=C1Nc2ccc(CN3C(=O)CSC3=O)cc2/C1=C/c1cc(CN2CCOCC2)c[nH]1
NF-kB SEAP reporter activity (RAW-Dual [2]; [8]): 1.07
NF-kB SEAP reporter activity (RAW-Dual [2]; [7]): 1.43

O=C1Nc2ccc(CN3C(=O)CSC3=O)cc2/C1=C/c1cc(CN2CCOCC2)c[nH]1 (library stock concentration (final ~1000-fold dilution): 10 mM)
NF-kB SEAP reporter activity (RAW-Dual [1]; agonist: LPS (TLR4) 0.1 ug/mL): 1.89
NF-kB SEAP reporter activity (RAW-Dual [1]; [4]): 1.3
NF-kB SEAP reporter activity (RAW-Dual [1]; [5]): 0.605
NF-kB SEAP reporter activity (RAW-Dual [1]; [6]): 1.13

CCC(=O)OC(OP(=O)(CCCCc1ccccc1)CC(=O)N1CC(C2CCCCC2)CC1C(=O)O)C(C)C (centres undefined) (library stock concentration (final ~1000-fold dilution): 10 mM water)
NF-kB SEAP reporter activity (RAW-Dual [1]; agonist: LPS (TLR4) 0.1 ug/mL): 0.941
NF-kB SEAP reporter activity (RAW-Dual [1]; [4]): 1.05
NF-kB SEAP reporter activity (RAW-Dual [1]; [5]): 1.01
NF-kB SEAP reporter activity (RAW-Dual [1]; [6]): 0.946

CCC(=O)OC(OP(=O)(CCCCc1ccccc1)CC(=O)N1CC(C2CCCCC2)CC1C(=O)O)C(C)C (centres undefined)
NF-kB SEAP reporter activity (RAW-Dual [2]; library stock concentration (final ~1000-fold dilution): 10 mM water, cytotoxicity flag (confluency mask): not cytotoxic, agonist: Imiquimod (TLR7) […]): 0.795
NF-kB SEAP reporter activity (RAW-Dual [2]; library stock concentration (final ~1000-fold dilution): 10 mM water, cytotoxicity flag (confluency mask): not cytotoxic, agonist: MPLA (TLR4) […]): 0.935

CN(C)c1ccc(O)c2c1CC1CC3C(N(C)C)C(=O)C(C(N)=O)=C(O)C3(O)C(=O)C1=C2O (centres undefined)
NF-kB SEAP reporter activity (RAW-Dual [2]; library stock concentration (final ~1000-fold dilution): 5 mM, cytotoxicity flag (confluency mask): not cytotoxic, agonist: Imiquimod (TLR7) […]): 1.25
NF-kB SEAP reporter activity (RAW-Dual [2]; library stock concentration (final ~1000-fold dilution): 5 mM, cytotoxicity flag (confluency mask): not cytotoxic, agonist: MPLA (TLR4) […]): 0.933

CN(C)c1ccc(O)c2c1CC1CC3C(N(C)C)C(=O)C(C(N)=O)=C(O)C3(O)C(=O)C1=C2O (centres undefined) (library stock concentration (final ~1000-fold dilution): 5 mM)
NF-kB SEAP reporter activity (RAW-Dual [1]; agonist: LPS (TLR4) 0.1 ug/mL): 1.03
NF-kB SEAP reporter activity (RAW-Dual [1]; [4]): 1.15
NF-kB SEAP reporter activity (RAW-Dual [1]; [5]): 0.833
NF-kB SEAP reporter activity (RAW-Dual [1]; [6]): 0.759

CN(C)CCC=C1c2ccccc2C(C)(C)c2ccccc21.Cl
NF-kB SEAP reporter activity (RAW-Dual [2]; [9]): 1.4

CN(C)CCC=C1c2ccccc2C(C)(C)c2ccccc21.Cl (library stock concentration (final ~1000-fold dilution): 10 mM)
NF-kB SEAP reporter activity (RAW-Dual [3]; agonist: LPS (TLR4) 0.1 ug/mL): 1.45
NF-kB SEAP reporter activity (RAW-Dual [3]; [4]): 0.727
NF-kB SEAP reporter activity (RAW-Dual [3]; [5]): 0.53
NF-kB SEAP reporter activity (RAW-Dual [3]; [6]): 0.8

O=C(NO)c1cnc(NC2(c3ccccc3)CC2)nc1
NF-kB SEAP reporter activity (RAW-Dual [2]; library stock concentration (final ~1000-fold dilution): 10 mM, cytotoxicity flag (confluency mask): cytotoxic (confluency <70% of control), agonist: Imiquimod (TLR7) […]): 1.46
NF-kB SEAP reporter activity (RAW-Dual [2]; [9]): 2.22

O=C(NO)c1cnc(NC2(c3ccccc3)CC2)nc1 (library stock concentration (final ~1000-fold dilution): 10 mM)
NF-kB SEAP reporter activity (RAW-Dual [3]; agonist: LPS (TLR4) 0.1 ug/mL): 2.94
NF-kB SEAP reporter activity (RAW-Dual [3]; [4]): 1.6
NF-kB SEAP reporter activity (RAW-Dual [3]; [5]): 0.654
NF-kB SEAP reporter activity (RAW-Dual [3]; [6]): 1.4

CC(C)NCC(O)COc1ccc(COCCOC(C)C)cc1.O=C(O)/C=C/C(=O)O (centres undefined)
NF-kB SEAP reporter activity (RAW-Dual [2]; [8]): 0.869
NF-kB SEAP reporter activity (RAW-Dual [2]; [7]): 1.02

CC(C)NCC(O)COc1ccc(COCCOC(C)C)cc1.O=C(O)/C=C/C(=O)O (centres undefined) (library stock concentration (final ~1000-fold dilution): 10 mM)
NF-kB SEAP reporter activity (RAW-Dual [1]; agonist: LPS (TLR4) 0.1 ug/mL): 1.05
NF-kB SEAP reporter activity (RAW-Dual [1]; [4]): 0.873
NF-kB SEAP reporter activity (RAW-Dual [1]; [5]): 0.984
NF-kB SEAP reporter activity (RAW-Dual [1]; [6]): 1.03

Cc1ccc(-c2c(-c3nn(C)c4ncnc(N5CCC(N6CCCCC6)C5)c34)cnn2C)cc1 (centres undefined) (library stock concentration (final ~1000-fold dilution): 10 mM)
NF-kB SEAP reporter activity (RAW-Dual [1]; agonist: LPS (TLR4) 0.1 ug/mL): 1.57
NF-kB SEAP reporter activity (RAW-Dual [1]; [4]): 0.856
NF-kB SEAP reporter activity (RAW-Dual [1]; [5]): 1.21
NF-kB SEAP reporter activity (RAW-Dual [1]; [6]): 1.16

Cc1ccc(-c2c(-c3nn(C)c4ncnc(N5CCC(N6CCCCC6)C5)c34)cnn2C)cc1 (centres undefined)
NF-kB SEAP reporter activity (RAW-Dual [2]; [8]): 0.947
NF-kB SEAP reporter activity (RAW-Dual [2]; [7]): 1.09

Cc1nc(Nc2ncc(C(=O)Nc3c(C)cccc3Cl)s2)cc(N2CCN(CCO)CC2)n1.O
NF-kB SEAP reporter activity (RAW-Dual [2]; [8]): 0.326
NF-kB SEAP reporter activity (RAW-Dual [2]; [7]): 0.715

Cc1nc(Nc2ncc(C(=O)Nc3c(C)cccc3Cl)s2)cc(N2CCN(CCO)CC2)n1.O (library stock concentration (final ~1000-fold dilution): 10 mM)
NF-kB SEAP reporter activity (RAW-Dual [1]; agonist: LPS (TLR4) 0.1 ug/mL): 1.33
NF-kB SEAP reporter activity (RAW-Dual [1]; [4]): 0.661
NF-kB SEAP reporter activity (RAW-Dual [1]; [5]): 0.283
NF-kB SEAP reporter activity (RAW-Dual [1]; [6]): 0.215

CC1OC(OC2CCC3(C)C(CCC4(C)C3C=CC35OCC6(CCC(C)(C)CC63)C(O)CC45C)C2(C)CO)C(O)C(OC2OC(CO)C(O)C(O)C2O)C1O (centres undefined) (library stock concentration (final ~1000-fold dilution): 10 mM)
NF-kB SEAP reporter activity (RAW-Dual [3]; agonist: LPS (TLR4) 0.1 ug/mL): 0.221
NF-kB SEAP reporter activity (RAW-Dual [3]; [4]): 0.257
NF-kB SEAP reporter activity (RAW-Dual [3]; [5]): 0.0991
NF-kB SEAP reporter activity (RAW-Dual [3]; [6]): 0.143

CC1OC(OC2CCC3(C)C(CCC4(C)C3C=CC35OCC6(CCC(C)(C)CC63)C(O)CC45C)C2(C)CO)C(O)C(OC2OC(CO)C(O)C(O)C2O)C1O (centres undefined)
NF-kB SEAP reporter activity (RAW-Dual [2]; [9]): 0.319

Clc1ccc(N/N=C(\c2ccccc2)c2ccccn2)nc1 (library stock concentration (final ~1000-fold dilution): 10 mM)
NF-kB SEAP reporter activity (RAW-Dual [1]; agonist: LPS (TLR4) 0.1 ug/mL): 4.59
NF-kB SEAP reporter activity (RAW-Dual [1]; [4]): 1.18
NF-kB SEAP reporter activity (RAW-Dual [1]; [5]): 0.556
NF-kB SEAP reporter activity (RAW-Dual [1]; [6]): 1.76

Clc1ccc(N/N=C(\c2ccccc2)c2ccccn2)nc1
NF-kB SEAP reporter activity (RAW-Dual [2]; [8]): 1.5
NF-kB SEAP reporter activity (RAW-Dual [2]; [7]): 2.77

NC(=O)c1ccccn1
NF-kB SEAP reporter activity (RAW-Dual [2]; [7]): 1.08

NC(=O)c1ccccn1 (library stock concentration (final ~1000-fold dilution): 10 mM)
NF-kB SEAP reporter activity (RAW-Dual [1]; agonist: LPS (TLR4) 0.1 ug/mL): 1.07
NF-kB SEAP reporter activity (RAW-Dual [1]; [4]): 0.942
NF-kB SEAP reporter activity (RAW-Dual [1]; [5]): 1.06
NF-kB SEAP reporter activity (RAW-Dual [1]; [6]): 0.836
